# Results as given in PubChem BioAssay AID1839 (Johns Hopkins Ion Channel Center, 2009).
# The whole screen tested about 2,400 compounds, of which about 220 (9.2%) were called active.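 The calls were made as follows: active = signal change above the mean of dofetilide-free buffer controls plus 3 SD, so a positive margin; inactive = the rest.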 Shown is part of a subset that was picked to be rich in actives.
# Assay: nonspecific flux effects in parental CHO-K1, confirmation, counter-screen for hERG block protection project, cell-based, CHO-K1 parental line, FluxOR thallium flux (AID 1839);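 also: compounds applied alone with no dofetilide to cells lacking hERG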
# Settings: CHO-K1 parental cells, FluxOR thallium flux fluorescence; at 10 µM
row,Structure (SMILES),"signal change vs control minus 3*SD hit threshold (margin above threshold, higher = more increase)"
1,CC(C)(C)Cc1nnc(NC(=O)c2ccco2)s1,-32.3% (inactive)
2,CCOC(=O)N1CCN(C(=O)c2ccc(Cl)c(S(=O)(=O)Nc3ccccc3)c2)CC1,-11.6% (inactive)
3,O=C1CC(N2CCN(c3ccccc3Cl)CC2)C(=O)N1c1ccc(F)cc1 (stereo not given),-20.8% (inactive)
4,CCC1CCCCN1C(=S)NC(=O)c1cccs1 (stereo not given),-31.1% (inactive)
5,CN(C)c1ccc(N=Nc2ccc(C(=O)O)cc2)cc1,-27.2% (inactive)
6,CC(=O)c1c(C)c2c(n1CCN(C)C)CCCC2,-15.9% (inactive)
7,COc1ccccc1C(=O)NNC(=O)C(=O)NC(C)(C)C,-7.1% (inactive)
8,CC(=O)Oc1c(-c2ccc(Br)o2)oc2ccccc2c1=O,63.5% (active)
9,CCCn1c(SCC(N)=O)nc2c(c1=O)C1(CCCC1)Cc1ccccc1-2,-7.7% (inactive)
10,Oc1c(N=NC(=S)Nc2ccccc2F)c2ccccc2n1Cc1ccccc1,-17.5% (inactive)
11,Cc1cc(C)c(S(=O)(=O)NCc2ccccn2)c(C)c1,-22.6% (inactive)
12,C/C(=N\NC(N)=S)c1ccncc1,-26.5% (inactive)
13,c1ccc(CCCNc2ncnc3nc[nH]c23)cc1,-18.5% (inactive)
14,CCOCCCn1c(=S)[nH]c2cc(C(=O)NCCOC)ccc2c1=O,-21.5% (inactive)
15,CCc1ccc(NC(=S)NC(=O)c2c(-c3ccccc3Cl)noc2C)cc1,-32.8% (inactive)
16,Cc1ccc(C(=O)NNc2cc(N3CCCC3)nc(N3CCCC3)n2)cc1,-21.8% (inactive)
17,CC(CCc1ccccc1)NC(=S)NC(=O)c1ccco1 (stereo not given),0% (inactive)
18,O=C1NCC(=O)N2C(c3ccccc3)c3[nH]c4ccccc4c3C[C@@H]12 (stereo not given in full),-28.2% (inactive)
19,CCOC(=O)c1sc(NC(=S)NC(=O)c2ccc(OC)cc2)nc1C,-23.3% (inactive)
20,CCC1CCCCN1C(=S)NC(=O)c1ccc([N+](=O)[O-])cc1 (stereo not given),-2.3% (inactive)
21,COc1ccc(NC(=S)NC(=O)c2ccc(Br)o2)cc1,-13.4% (inactive)
22,Cc1cc(=O)[nH]c(=S)n1-c1ccccc1,-38.5% (inactive)
23,CCOC(=O)c1ccc(Oc2cc(C)nc(SC)n2)cc1,-8.1% (inactive)
24,CCOc1ccc2[nH]c(=O)c(CN(Cc3ccc(C)cc3)C(=O)N3CCCC3)cc2c1,-28% (inactive)
25,S=C(Nc1ccccc1)Nc1nc2ccccc2n1CCOc1ccccc1,-30.2% (inactive)

row,Structure (SMILES),"signal change vs control minus 3*SD hit threshold (margin above threshold, higher = more increase)"
1,C=CCN(CC=C)C(=S)NC(=O)c1ccc(OC)c(Br)c1,4.6% (active)
2,CC1Cc2cc(S(=O)(=O)NCc3ccccc3)ccc2N1C(=O)C1CCC1 (stereo not given),-33.7% (inactive)
3,COc1cc(NC(=O)CCCOc2ccc(Cl)cc2Cl)c(C(=O)O)cc1OC,-17.7% (inactive)
4,COc1ccc(/C=C/c2cc(=O)c3cc(Cl)ccc3o2)cc1,-32.9% (inactive)
5,Cc1cccc(C(=O)NC(=S)NNC(=O)c2ccc(Cl)cc2)c1,-44.5% (inactive)
6,O=C1OCCC1Sc1nc2ccccc2c(=O)n1Cc1ccc(F)cc1 (stereo not given),-13.7% (inactive)
7,O=C(NC(=S)N1CCc2ccccc21)c1ccccc1Cl,9% (active)
8,Cc1occc1C(=O)NNC(=S)NC(=O)COc1ccc(Cl)cc1Cl,-23.7% (inactive)
9,Oc1c(N=Nc2ccccn2)ccc2ccccc12,-28.3% (inactive)
10,CCOC(=O)c1cnc(-n2nc(C)cc2C)nc1Nc1cccc(C(=O)O)c1,-22.1% (inactive)
11,Cc1ccc(C(C)NC(=O)c2cccs2)cc1C (stereo not given),-16.2% (inactive)
12,CCN(C(=S)NC(=O)c1ccccc1Br)C1CCCCC1,16.2% (active)
13,O=C(O)CCCN1C(=O)C2C3c4ccccc4C(c4ccccc43)[C@@H]2C1=O (stereo not given in full),-37.1% (inactive)
14,O=C1c2ccccc2NC(c2ccc(Br)s2)N1O (stereo not given),15.6% (active)
15,N#Cc1c(-c2ccco2)c2c([nH]c1=S)CCCC2,-29.5% (inactive)
16,Cc1cc(NC(=O)CCCn2cnc([N+](=O)[O-])n2)no1,-28.2% (inactive)
17,CSc1nc(C)c(Cc2ccccc2)c(=O)[nH]1,-30.6% (inactive)
18,COc1cccc(-c2nnc(Nc3nc4c(F)cccc4s3)o2)c1,-7.5% (inactive)
19,CN1C(=O)/C(=N\OC(=O)c2cccc3ccccc23)c2ccccc21,-18.7% (inactive)
20,COc1ccc2nc(N3CCCCC3)c(/C=C3\SC(=S)NC3=O)cc2c1,-33% (inactive)
21,O=C(O)/C=C/C(=O)Nc1ccc(OC(F)(F)F)cc1,-22.2% (inactive)
22,COc1ccccc1C(=O)NNC(=O)C(=O)Nc1cccc(Cl)c1C,55.6% (active)
23,O=C(O)c1cc(NN=C2c3ccccc3-c3ccccc32)ccc1Cl,3.2% (active)
24,O=c1cc(-c2ccccc2)cc(-c2ccccc2)n1O,-22.5% (inactive)
25,CCc1ccc2[nH]c(O)c(N=Nc3nc(-c4ccccc4)cs3)c2c1,-38.8% (inactive)

row,Structure (SMILES),"signal change vs control minus 3*SD hit threshold (margin above threshold, higher = more increase)"
1,COc1ccc(OC)c(NC(=O)C(=S)NC2CCCCC2)c1,-22.8% (inactive)
2,COc1ccc(-n2c(SCc3ccccn3)nc3c(c2=O)SCC3)cc1OC,-16.3% (inactive)
3,COc1ccc(-c2nc(=S)c3ccc4ccccc4c3[nH]2)cc1,32.2% (active)
4,Cc1ccc(/C=N/NC(=O)c2cc3ccccc3cc2O)o1,18.2% (active)
5,CC1Cc2ccccc2N1C(=S)NC(=O)c1cccc(Br)c1 (stereo not given),48.8% (active)
6,CCOC(=O)Cc1csc(NC(=S)NC(=O)c2ccc(Cl)cc2)n1,-26.4% (inactive)
7,C/C(=N\NC(=S)Nc1c(C)cccc1C)c1cc2ccccc2o1,-26% (inactive)
8,Cc1cccc(NC(=O)CCNC(=O)c2ccco2)c1C,-27.7% (inactive)
9,CCOc1ccc(N(CC)C(=O)COc2cc(=O)n(C)c3ccccc23)cc1,-18.3% (inactive)
10,COc1cc(NC(=O)c2ccccc2OCc2ccccc2)cc(OC)c1OC,-34.3% (inactive)
11,C[n+]1ccccc1/C=C/c1c(F)cccc1F,-21.1% (inactive)
12,Cc1cccc(/C=N/NC(=O)c2cc(Br)ccc2O)n1,-26.5% (inactive)
13,CCOC(=O)c1sc(NN=C(C(=O)OC)C(=O)OC)c(C(=O)OCC)c1C,-7.4% (inactive)
14,O=C(NC(=S)N1CCN(c2ccc(Cl)cc2[N+](=O)[O-])CC1)c1cccs1,-23.6% (inactive)
15,Cc1nnc(SCc2cc(=O)oc3cc(O)ccc23)n1Cc1ccccc1,-27.2% (inactive)
16,C=CCN(CC=C)C(=S)NC(=O)c1ccc([N+](=O)[O-])cc1,-16.4% (inactive)
17,CC(=O)c1c(C)[nH]c(-c2ccccc2)nc1=S,-20.4% (inactive)
18,CCOC(=O)c1c(NC(=S)NC)sc2c1CC(C)(C)SC2,22.5% (active)
19,CCOC(=O)c1c(NS(=O)(=O)Cc2ccccc2)sc2c1CCCC2,-0.7% (inactive)
20,CC12CCC(C(=O)OC3CCCCC3)(OC1=O)C2(C)C (stereo not given),-36.3% (inactive)
21,Cc1ccc(C(=O)n2c(-c3ccccc3)cnc2SCC(=O)Nc2ccc(C)cc2C)cc1,-8.7% (inactive)
22,CC1CCc2c(sc(NS(=O)(=O)c3ccccc3)c2C(=O)OC(C)C)C1 (stereo not given),5.8% (active)
23,O=C(NC(=S)N1CCN(C/C=C/c2ccccc2)CC1)c1ccc(Cl)nc1,-22.6% (inactive)
24,CCC1(c2ccccc2)NC(=S)N(c2ccc(C)c(C)c2)N1 (stereo not given),48.1% (active)
25,COc1ccc(/C=C/C(=O)Nc2ccccc2C(=O)O)cc1,-18.6% (inactive)

row,Structure (SMILES),"signal change vs control minus 3*SD hit threshold (margin above threshold, higher = more increase)"
1,CCCCOC(=O)c1ccc(NC(=S)NC(=O)c2c(Br)c(C)nn2C)cc1,6.3% (active)
2,Cc1cc(C)cc(-n2ncc3c2CCCC3NC(=O)c2csnn2)c1 (stereo not given),-40.3% (inactive)
3,CNc1nc(N)nc(OC(C(F)(F)F)C(F)(F)F)n1,-25.1% (inactive)
4,Cc1ccc(-c2nc3ccc(Cl)cc3c(=O)n2O)cc1,38% (active)
5,O=C(Nc1cccnc1)c1cc(-c2cccs2)on1,-26.5% (inactive)
6,O=C(NC(=S)NCc1ccc(-c2nc3ccccc3s2)cc1)c1ccco1,-21.2% (inactive)
7,CCOc1ccccc1NC(=O)C(=O)CC(=O)c1cccc(OC)c1,-25.9% (inactive)
8,COc1ccccc1C(=O)Nc1ccc(C(=O)N2CCCC2)cc1,-13% (inactive)
9,CCC1(c2ccccc2)NC(=S)N(c2ccc(C)cc2)N1 (stereo not given),48.2% (active)
10,Cc1ccc(/C(O)=C/C(=O)C(=O)NC23CC4CC(CC(C4)C2)C3)cc1,-22.7% (inactive)
11,CCCCCOCC1CC(C/C(C)=N/Nc2nc(-c3ccccc3)cs2)C(=O)O1 (stereo not given),-31.7% (inactive)
12,CCCCn1c(-c2csc(C(C)C)c2)n[nH]c1=S,-20.9% (inactive)
13,COc1ccc(NC(=O)c2ccc(COCC(F)(F)C(F)F)cc2)cc1,-40.3% (inactive)
14,Cc1ccc2[nH]c3c(c2c1)CNCC3,-32% (inactive)
15,CC1CCc2c(sc3[nH]c(=S)n(C)c(=O)c23)C1 (stereo not given),23.8% (active)
16,CCN(CC)c1ccc(NC(=S)NC(=O)c2ccco2)cc1,-1.8% (inactive)
17,O=c1c(-c2ccccc2)[n+]([O-])c2ccccc2n1O,-26.3% (inactive)
18,Cc1ccc(/C=N/NC(=O)c2cc(-c3ccncc3)nc3ccccc23)o1,-58.7% (inactive)
19,COc1cccc(C=Nc2cc(C)cc(C)c2)c1O,-7.5% (inactive)
20,CCCOc1ccc(OC(=O)c2ccc(Br)o2)cc1,-5.2% (inactive)
21,CCNC(=S)Nc1scc(-c2ccccc2)c1C(=O)OCC,-20.8% (inactive)
22,CC1(C)CC2CC(C)(CN2C(=S)NC(=O)c2ccccc2Cl)C1 (stereo not given),-14.7% (inactive)
23,COc1cccc(C(=O)NNC(=O)C(=O)Nc2cccc(Cl)c2C)c1,-6.7% (inactive)
24,S=c1[nH]cnc2scc(-c3ccccc3)c12,-3.2% (inactive)
25,CCOC(=O)N1CCN(C(=O)COC(=O)c2cc(Cl)c(O)c(Cl)c2)CC1,-24.7% (inactive)
